Experimental findings from ChEMBL document CHEMBL4513216, “Probing the Open Global Health Chemical Diversity Library for Multistage-Active Starting Points for Next-Generation Antimalarials” (ACS Infect Dis, 2020) are described below.

In all, about 65,000 compounds went through this assay and about 2,100 (3.2%) showed an effect of 50% or more. The median lay at about -52%. Only a selection was taken, and strong results are over-represented in it overall.

In the assay the test system is Plasmodium falciparum. As to the kind of experiment: Screen against P. falciparum Asexual Blood Stage (ABS), at 5uM. Format: functional, Dd2. The following applies: tested at 5 uM.
Take `CC(C)CNC(=O)N1C[C@@H]2CCCN[C@@H]2C1`: the INHIBITION was found to be -5.1%.
Next, `N#CC1(c2ccccc2)CCN(C(=O)C2CCCN(C(N)=O)C2)CC1` (centres undefined): -142%; `CC(C)N(C)Cc1cncc2c1CCN(CC1CC1)C2`: -87.9%.
Next, `CCN(Cc1c(F)cccc1Cl)c1cc(C2CCNCC2)nc(C)n1`: 76.4%; `Cc1cccc(CN2C[C@@H]3COC[C@]3(COc3cccnc3)C2)n1`: -77.5%.
The result for `COc1ccc2ncn(Cc3ncc[nH]3)c(=O)c2c1` reads -84.2%; that for `COCCN1CC=C(c2cccc(OC)c2)CC1`, 13.9%; that for `c1cnc(NC[C@H]2OC[C@@H]3CCN(Cc4nccs4)C[C@@H]32)nc1`, -52.4%.
For the compound `Cc1noc(C)c1CN1C[C@H]2CNC[C@H]2C1`, the INHIBITION was found to be 9.33%.
For `CC(C)N1CCCC(Cc2nccnc2Cl)CC1` (centres undefined), the INHIBITION was -7.14%.
The result for `O=C(c1cccnc1-n1cncn1)N1CCC(Nc2ccccc2)CC1` reads -86.3%; that for `CC(C)C1CCCN1C(=O)c1ccc(-n2ncc(C#N)c2N)cc1` (centres undefined), 71.4%.
Next, `FC(F)(F)c1nc(C2CCNCC2)no1`: -40.3%; `O=C(C1CCCO1)N1CCC2(CC1)CNCCO2` (centres undefined): -75.2%; `CC(C)(C)C(=O)NS(=O)(=O)c1ccc(C#N)c(C(F)(F)F)c1`: -87.2%.
The result for `COc1ccc(CCNCc2ccco2)cc1OC` reads 5.79%; that for `CC(C)(O)c1cn(C[C@H]2C[C@@H]3CCN2C[C@@H]3C(=O)N2CCOCC2)nn1`, -62.4%; that for `O=C(c1ccccc1F)N1CC2(CCNCC2)c2cc(Cl)ccc21`, 77%.
On to `CC(C)c1nccc([C@H]2C[C@@H]3CCN(Cc4ccoc4)C[C@H]3O2)n1`, for which the INHIBITION is -81.1%.
Next, `CC(Cn1cccn1)NCc1nc(-c2cccs2)no1` (centres undefined): -230%.
The result for `Cc1ncc2c(c1CNC(=O)C1(C)CCCO1)CCNC2` (centres undefined) reads -148%; that for `Cc1ccc2c(c1)C(N(C)C)CC21CCN(CCO)CC1` (centres undefined), 74.8%; that for `COc1ccc(C(NCc2cccc(O)c2)C2CC2)cc1` (centres undefined), 83.6%.
Consider `O=C(Nc1cccnc1)[C@H]1C[C@@H]2CCN(Cc3nccs3)C[C@@H]2O1`, for which the INHIBITION is on record as -177%.
Next, `O=C1Nc2ccccc2C12CCN(Cc1ccccn1)CC2`: -45.4%; `CC(Cn1cccn1)NCc1ccc(Cl)s1` (centres undefined): -30.2%.
Turning to `COCCN1C[C@@H]2CC[C@H]1CN(Cc1ccc3ccccc3n1)C2`, the INHIBITION was 21.2%.
The result for `CCc1cc(CN2C[C@@H]3CC[C@H]2CN(C2Cc4ccccc4C2)C3)on1` reads 88.2%; that for `COc1ccc(C[C@H]2CN(Cc3ccoc3)CC[C@H]2OC)cc1`, 75.1%.
Next, `CCN(CC)CCN1CCO[C@H]2[C@@H](OCc3ccncc3)CC[C@@H]21`: -18.1%.
Next, `Cc1noc(C)c1CN1CCCC2(CCN(C(=O)NC3CC3)C2)C1` (centres undefined): -183%; `CN1CCCC(c2cccc(-c3cccc(C(F)(F)F)c3)n2)C1` (centres undefined): 73.7%; `O=C1OCCC1N1CCN(C(=O)Cc2c[nH]c3ccccc23)CC1` (centres undefined): -131%.
With `c1cnnc(N2CCCC2CNc2ncnc3sccc23)c1` (centres undefined), the INHIBITION turned out to be 82%.
The result for `Cc1c(C(=O)O)nnn1Cc1cccc(C(F)(F)F)c1` reads -66.5%; that for `CN1CCCC(Cc2nccnc2Cl)CC1` (centres undefined), 5.74%.
The result for `CCCOc1ccc2ccccc2c1CN1CC[C@@]2(O)CCNC[C@H]2C1` reads 93.2%; that for `NC(=O)CN1CCC(Nc2ccnc3ccc(Cl)cc23)CC1`, 94.4%; that for `Fc1cccc(C(NCc2ncc[nH]2)c2ccccn2)c1` (centres undefined), 91.8%.
With `CN1CCn2c(-c3ccccc3)cnc2C12CCN(CC1CC1)CC2`, the INHIBITION is 80.9%.
Next, `O=C(NCc1ccccn1)[C@H]1COC[C@H]2CN(CC3CC3)C[C@H]21`: -35.7%; `O=C(c1ccnnc1)N1CCN2C[C@H](Oc3cccnc3)C[C@H]2C1`: 5.43%.
The result for `COc1ccccc1C1SCC(=O)Nc2n[nH]cc21` (centres undefined) reads -117%.
Regarding `NCC(c1cccnc1)N1CCOCC1` (centres undefined), the INHIBITION is recorded as -122%.
Next, `CN1CCN(c2ncc(CNCCCc3cccc(F)c3)cn2)CC1`: 71.5%.
`CC(C)c1ncc(Cl)c(C(=O)N2CCN3CCCCC3C2)n1` (centres undefined): the INHIBITION is recorded as -158%.
Next, `CN1C(=O)CC2(CCNCC2)c2ccccc21`: 2.59%; `Cc1cc(NCCN)nc(-c2ccccc2O)n1`: 79.2%; `O=C(CC1CC1)N[C@@H]1CN(Cc2cccnc2)C[C@@H]2CCCO[C@@H]21`: -42.5%.
Next, `Cc1ccc(Cl)cc1N1CCC(CNC(=O)CCn2ccnc2)C1` (centres undefined): 84.2%.
Next, `CCN1CCc2[nH]cnc2C12CCN(c1ccc(Cl)cn1)CC2`: 42.9%.
On to `CC(C)=CCN1C[C@@H]2CC[C@H]1CN(C(=O)Cc1c(C)[nH]c(C)nc1=O)C2`, for which the INHIBITION is reported as -28.2%.
Next, `c1cnc(N2CCC3(CN(CC4CCOC4)C3)C2)nc1` (centres undefined): -15.6%; `O=S1(=O)c2ccccc2OCC2(CCN(CCO)CC2)CN1CC1CC1`: 76.9%; `FC(F)Oc1ccccc1CN1CCCC(c2nccn2CC2CC2)C1` (centres undefined): 86.4%.
Next, `CC(C)(C)n1cc(C2=CCN(CCN3CCCCCC3)CC2)cn1`: 71.5%; `CC(C)C[C@H](N)COc1cccc(F)c1Oc1ccc(Cl)cc1`: 86.5%.
The result for `CC(C)(C)c1nc(CN(Cc2cccnc2)C2CN3CCC2CC3)no1` (centres undefined) reads -29.7%; that for `O=C1[C@H]2CN(Cc3ccccc3)C[C@H]2CN1c1cncnc1`, -76.5%; that for `O=C1Nc2ccccc2C12CCN(Cc1cccs1)CC2`, -14.5%.
Turning to `COc1c(Br)cc(Br)cc1CNC(C)Cn1cccn1` (centres undefined), the INHIBITION was determined as 17.9%.
The result for `CCOc1cccc(CN2CCCC(Nc3ccc(F)cc3)C2)c1O` (centres undefined) reads 86.3%; that for `Nc1ncccc1CN1C[C@H]2CC[C@@H](C1)N(CC1CC1)C2=O`, -61.3%; that for `COCCN1CCC12CCN(C(=O)c1ccc(C)nc1)C2` (centres undefined), -172%.
